# PubChem BioAssay
# Unmarked numbers belong to inactive results. The source made the active and inactive calls.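 The calls were made as follows, unless noted: active = mean inhibition over 43.08%, the solvent-only control mean plus 3 SD; inactive = the rest.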
# Experiments:
# [1] = biological target: Nuclear receptor coactivator 3 (Homo sapiens) (UniProt Q9Y6Q9); experiment: SRC3 coactivator transcriptional activity inhibitors, confirmation, cell-based, luminescence, quadruplicate (AID 588792); details: HEK293 GAL4-SRC3 luciferase reporter, at 3.6 µM, stronger effect = higher value;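 also: 0% = DMSO treated cells and 100% = gossypol at 36 µM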
# [2] = tested on: transactivating tegument protein VP16 (Human herpesvirus 1), Gal4-VP16 luciferase reporter; experiment: VP16 transactivation inhibitors, counter-screen for SRC3 inhibitor project, cell-based, luminescence, high throughput (AID 588794; in the data active = inhibition above about 30%); details: mammalian cells, VP16-driven luciferase reporter luminescence; at 3.6 µM; stronger effect = higher value
# Chain of Nuclear receptor coactivator 3 (Homo sapiens) (Q9Y6Q9 whole entry, looked up, the tested form may be a part): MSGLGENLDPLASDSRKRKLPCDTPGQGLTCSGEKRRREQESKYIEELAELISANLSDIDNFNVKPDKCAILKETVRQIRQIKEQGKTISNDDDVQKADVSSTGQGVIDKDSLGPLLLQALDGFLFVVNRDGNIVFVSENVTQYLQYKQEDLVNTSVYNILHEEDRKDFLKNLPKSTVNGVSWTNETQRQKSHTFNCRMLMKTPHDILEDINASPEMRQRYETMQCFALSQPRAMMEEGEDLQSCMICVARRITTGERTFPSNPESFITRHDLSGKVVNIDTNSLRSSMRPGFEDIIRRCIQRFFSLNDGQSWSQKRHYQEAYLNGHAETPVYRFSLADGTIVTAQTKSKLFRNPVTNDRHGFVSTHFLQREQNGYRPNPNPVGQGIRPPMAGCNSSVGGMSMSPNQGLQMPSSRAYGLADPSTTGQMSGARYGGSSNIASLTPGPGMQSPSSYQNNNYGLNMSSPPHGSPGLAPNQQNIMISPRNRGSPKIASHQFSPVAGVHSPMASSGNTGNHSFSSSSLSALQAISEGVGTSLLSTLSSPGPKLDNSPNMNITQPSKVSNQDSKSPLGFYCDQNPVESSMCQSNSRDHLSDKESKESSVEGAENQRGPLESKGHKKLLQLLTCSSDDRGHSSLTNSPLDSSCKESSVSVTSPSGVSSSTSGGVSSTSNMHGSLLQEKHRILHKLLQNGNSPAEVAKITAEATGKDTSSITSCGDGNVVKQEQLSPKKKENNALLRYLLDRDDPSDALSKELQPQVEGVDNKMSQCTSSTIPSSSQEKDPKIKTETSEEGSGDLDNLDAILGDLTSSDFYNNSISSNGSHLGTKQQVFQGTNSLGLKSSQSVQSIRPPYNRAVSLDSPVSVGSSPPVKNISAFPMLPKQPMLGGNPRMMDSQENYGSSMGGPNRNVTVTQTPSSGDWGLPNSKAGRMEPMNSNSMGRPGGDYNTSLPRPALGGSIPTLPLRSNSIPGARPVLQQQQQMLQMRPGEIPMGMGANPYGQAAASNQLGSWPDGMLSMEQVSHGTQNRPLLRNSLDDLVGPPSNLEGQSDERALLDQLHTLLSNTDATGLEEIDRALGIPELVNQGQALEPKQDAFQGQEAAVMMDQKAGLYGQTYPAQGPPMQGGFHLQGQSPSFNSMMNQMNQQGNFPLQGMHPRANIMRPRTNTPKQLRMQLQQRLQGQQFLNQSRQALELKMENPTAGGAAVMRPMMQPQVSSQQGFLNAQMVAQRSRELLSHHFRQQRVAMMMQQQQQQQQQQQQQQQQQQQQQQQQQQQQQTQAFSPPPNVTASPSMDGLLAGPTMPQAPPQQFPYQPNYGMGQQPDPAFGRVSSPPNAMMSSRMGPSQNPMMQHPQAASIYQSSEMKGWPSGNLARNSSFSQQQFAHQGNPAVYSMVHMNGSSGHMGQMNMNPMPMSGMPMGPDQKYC
Structure (SMILES),inhibition [1],inhibition [2]
CCOC(=O)c1c(C)[nH]c(C(=O)N/N=C\c2ccccc2O)c1C,11.6%,12.8%
CC(=O)/C=C/c1ccc2ccccc2n1,-15.9%,18.8%
CC(=O)Nc1cccc(C(=O)/C=C/c2ccc(Br)cc2)c1,10.8%,11%
C=CCOn1c(C)c(C(C)=O)c2c3nonc3ccc21,42%,25.4%
COc1cccc(-c2c(C(=O)N/N=C/c3ccncc3)nnn2-c2nonc2N)c1,3.64%,12.9%
O=C1c2cccc(NCCNCCO)c2C(=O)c2cccc(NCCNCCO)c21,-30.9%,37.6% (active)
CCc1ccc(CN(C)C(=O)c2cc(COc3cccc4cnccc34)on2)cc1,18.4%,33.7% (active)
Cc1ccccc1NC1=NCC(c2ccc([N+](=O)[O-])cc2)S1 (stereo not drawn),18%,-2.52%
CCOC(=O)c1c(Nc2ccccc2OCCOC)n[nH]c1C,-0.73%,-0.92%
c1ccc(CN2CCN(c3ncnc4c3[nH]c3ccccc34)CC2)cc1,8.1%,29.9% (active)
O=C(COc1ccc(Cl)cc1)NCc1nnc(SCC(=O)NC2CCCCC2)o1,3.51%,3.49%
CC(C)OP(=O)(OC(C)C)/C(C=O)=N\Nc1ccc([N+](=O)[O-])cc1,7.9%,2.13%
COc1ccc(-n2c(-c3ccc(Br)cc3)c[n+]3c2SC(C)C3)cc1 (stereo not drawn),12.5%,23.3%
Cc1ccnc(OC(C(=O)O)C(OCc2ccccc2)(c2ccccc2)c2ccc(C(F)(F)F)cc2)n1 (stereo not drawn),8.84%,12.4%
C/C(=N\NC(=O)COc1ccccc1-c1ccccc1)c1ccc(O)cc1O,8.45%,10.5%
CS(=O)c1nc(-c2ccc(Br)cc2)cc(-c2ccccc2)c1C#N (stereo not drawn),43.9% (active),26.6%
Oc1c(CN2CCCCC2)cc(COCc2ccccc2)c2cccnc12,75.2% (active),66.7% (active)

Structure (SMILES),inhibition [1],inhibition [2]
O=C(CN1CC(c2ccccc2)CC1=O)N/N=C/c1cc(Br)ccc1O (stereo not drawn),15.1%,10.9%
Clc1ccc(SCc2cc(N3CCOCC3)nc(-c3ccccn3)n2)cc1,-5.99%,1.33%
Cc1cc(C)n(-c2ccc(C(=O)Nc3cccc(S(=O)(=O)N(C)C)c3)cc2)n1,-2.01%,18.6%
CCCC(=O)NC(c1ccc(C(C)C)cc1)c1ccc2cccnc2c1O (stereo not drawn),74.5% (active),73.2% (active)
Cc1oc(S(=O)(=O)N(C)C)cc1C(=O)Nc1ccc(Cl)cc1,-1.4%,8.66%
CCc1c(C)nc2ncnn2c1NCCc1ccc(Cl)cc1,23.3%,25.9%
COC(=O)c1ccccc1NC1=C/C(=N\S(=O)(=O)c2cccs2)c2ccccc2C1=O,2.2%,6.65%
Cc1ccc(-c2c[n+](Cc3cccc(Cl)c3)c3n2CCC3)cc1,-6.57%,18.4%
Cc1cccc(NNC(=O)C(=O)NNc2cccc(C)c2)c1,18.6%,24.3%
Cc1cccc(Nc2ncnc(N)c2[N+](=O)[O-])n1,24.9%,4.32%
Cc1ccc(C(=O)C[n+]2ccc(Cc3ccccc3)cc2)cc1,-4.6%,14.8%
COc1ccc(-c2cc(C(=O)N(C)Cc3ccc(OC)c(OC)c3OC)c3ccccc3n2)cc1OC,8.88%,6.51%
CCN(CC)CCCNc1nc2cc(OC)c(OC)cc2c2nc(-c3cccnc3)nn12,-30.7%,39.4% (active)
COc1cccc(/C=N/Nc2nc3ccccc3n3cnnc23)c1O,13.4%,1.79%
CCCc1nn(C)c(C(=O)Nc2cccc(Cl)c2)c1Cl,15%,0.8%
O=S(=O)(NC1=NCCC1)c1cccc(NS(=O)(=O)c2ccc(OC(F)(F)F)cc2)c1,-6.28%,-8.52%
Cc1ccc(C(=O)C[n+]2cc(-c3ccccc3)n3c2CCCCC3)cc1,6.68%,22.9%
